Mcl-1 Bim block: inhibitors of Bim peptide binding to Mcl-1, primary screen, biochemical, bead-based flow cytometry, multiplex; Induced myeloid leukemia cell differentiation protein Mcl-1 (Homo sapiens), Q07820; Bim peptide-Mcl-1 binding; inhibition, % at 10 µM; actives 0.1% (n = 190,000); AID 1009, 2008; in the data active = inhibition above about 40%;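 also: 0% = no compound tracer wells and 100% = peptide blocker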
GLD-1 RNA inh: GLD-1/TGE RNA complex disruptors, primary screen, biochemical, fluorescence polarization; Female germline-specific tumor suppressor gld-1 (Caenorhabditis elegans), Q17339; purified GLD-1 + fluorescein TGE RNA; inhibition, % at 5.96 µM; actives 0.44% (n = 320,000);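 active = percent inhibition above a per-plate cutoff, the plate mean of test compounds plus 3 SD, cut at about 30% in these data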;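 also: 0% = DMSO wells with GLD-1 and probe and 100% = wells lacking GLD-1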
Target sequence (Q17339 whole entry, looked up): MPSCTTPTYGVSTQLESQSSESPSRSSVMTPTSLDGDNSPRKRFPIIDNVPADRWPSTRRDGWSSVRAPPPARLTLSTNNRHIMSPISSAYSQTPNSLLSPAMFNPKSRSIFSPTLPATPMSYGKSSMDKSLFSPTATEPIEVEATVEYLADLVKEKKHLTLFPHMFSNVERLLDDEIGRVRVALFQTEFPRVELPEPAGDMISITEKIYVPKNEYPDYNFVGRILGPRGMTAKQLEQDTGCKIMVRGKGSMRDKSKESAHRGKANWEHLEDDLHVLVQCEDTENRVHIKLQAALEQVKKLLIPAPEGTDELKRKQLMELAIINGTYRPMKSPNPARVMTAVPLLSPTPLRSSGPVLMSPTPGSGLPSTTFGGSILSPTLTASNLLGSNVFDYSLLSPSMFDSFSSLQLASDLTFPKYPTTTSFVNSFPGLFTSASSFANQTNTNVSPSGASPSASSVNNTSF
MCL1 BIM primary: inhibitors of MCL1 binding to BIM-BH3, primary screen, biochemical, fluorescence polarization. inhibition, % at 10.9 µM. actives 0.68% (n = 320,000). GST-MCL1 / FITC-Bim-BH3 fluorescence polarization. AID 2057, 2009;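 active = inhibition above the mean inhibition of all tested compounds plus 3 SD, set per campaign, cut at about 40% in these data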;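 also: 0% = DMSO wells and 100% = unlabeled Bim-BH3 peptide control; higher means more loss of mP so more displacement of Bim peptide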
Mcl1 Noxa PPI: Mcl-1/Noxa binding inhibitors, primary screen, biochemical, TR-FRET, 1536-well. Induced myeloid leukemia cell differentiation protein Mcl-1 (Homo sapiens), Q07820. TR-FRET Mcl-1/Noxa peptide binding, 2 h. inhibition, % at 21.7 µM. actives 1.5% (n = 220,000). AID 1022, 2008;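 active = compounds that cut the protein-peptide binding signal by more than 50% relative to plate controls in a single-dose test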;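 also: His-tagged Mcl-1 with rhodamine Noxa BH3 peptide and terbium anti-His antibody; 0% = Mcl-1 plus Noxa peptide wells and 100% = peptide-only wells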
Bcl-xL primary: inhibitors of human Bcl-xL, primary screen, biochemical, fluorescence polarization, HTS; Bcl-2-like protein 1 (Homo sapiens), Q07817; GST-Bcl-xL / FITC-Bim BH3 peptide fluorescence polarization; inhibition, % at 10.9 µM; actives 0.7% (n = 320,000); AID 2129, 2009;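 active = inhibition above the mean of all tested compounds plus 3 SD, cutoff set per campaign, cut at about 30% in these data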;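 also: 0% = DMSO wells and 100% = unlabeled Bim-BH3 peptide competitor; inhibitors lower millipolarization by displacing the labeled peptide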
Target sequence (Q07817 whole entry, looked up): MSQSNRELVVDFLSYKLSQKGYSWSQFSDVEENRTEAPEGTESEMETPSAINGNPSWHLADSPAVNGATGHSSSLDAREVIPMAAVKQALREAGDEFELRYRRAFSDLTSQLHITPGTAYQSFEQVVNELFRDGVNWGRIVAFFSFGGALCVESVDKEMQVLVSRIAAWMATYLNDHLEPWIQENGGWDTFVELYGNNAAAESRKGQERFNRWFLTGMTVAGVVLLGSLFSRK
Mcl1 Bid PPI: Mcl-1/Bid binding inhibitors, primary screen, biochemical, TR-FRET, 1536-well; Induced myeloid leukemia cell differentiation protein Mcl-1 (Homo sapiens), Q07820; TR-FRET Mcl-1/Bid-Dy647 peptide binding; inhibition, % at 21.7 µM; actives 0.97% (n = 220,000); AID 1021, 2008;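 active = compounds that cut the binding signal by more than half at the single screening dose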;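 also: His-tagged Mcl-1 with europium anti-His antibody binding Bid BH3 peptide; 0% = Mcl-1 plus peptide wells and 100% = peptide-only wells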
Bcl-xL conf: Bcl-xL inhibitors blocking Bim BH3 binding, confirmation, counter-screen for MCL1 inhibitor project, biochemical, fluorescence polarization | shares compounds with MCL1 BIM primary | GST-Bcl-xL / FITC-Bim BH3 peptide FP binding | inhibition, % at 10.9 µM | actives 54% (n = 1,700) | AID 2166, 2009;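 active = inhibition above a cutoff equal to the mean inhibition of all tested compounds plus 3 SD, cut at about 30% in these data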;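 also: 0% = DMSO wells and 100% = unlabeled Bim BH3 control peptide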
MCL1 BIM confirm: inhibitors of MCL1 binding to BIM-BH3, confirmation, biochemical, fluorescence polarization, triplicate. shares compounds with MCL1 BIM primary. GST-MCL1 / FITC-Bim-BH3 fluorescence polarization. inhibition, % at 10.9 µM. actives 61% (n = 1,700). AID 2168, 2009;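 active = inhibition above the average of all tested compounds plus 3 SD, cut at about 40% in these data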;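 also: 0% = DMSO wells and 100% = unlabeled Bim-BH3 control peptide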
* = called active by the depositor; x = no result given; + = active, no number. Hits are enriched below; roughly 2.3% of the tested compounds scored in any of these assays.

SMILES	Mcl-1 Bim block	GLD-1 RNA inh	MCL1 BIM primary	Mcl1 Noxa PPI	Bcl-xL primary	Mcl1 Bid PPI	Bcl-xL conf	MCL1 BIM confirm
CC1(C)Cc2c(C#N)c(N)sc(=S)c2CS1	2.0	47.5*	70.7*	40.9	57.0*	-15.8	70.5*	88.3*
COc1ccc2nc(-c3ccco3)c(-c3ccco3)nc2c1	3.0	22.6	88.3*	101.0*	49.1*	26.0	76.3*	125.9*
CN1Cc2sc(N)c(C#N)c2CC1(C)C	1.0	23.8	59.4*	-2.0	60.6*	-52.8	22.4	12.6
Cc1ccc2c(c1)CCCN2CC(=O)N(C)c1c(N)n(Cc2ccccc2)c(=O)[nH]c1=O	x	15.0	141.2*	x	121.6*	x	132.4*	147.0*
c1ccc(-c2cn3nc4c(nc3n2)CCCC4)cc1	1.0	90.8*	130.0*	17.6	112.0*	-7.7	77.6*	97.4*
Cc1cc2nc3c(=O)n(CCc4ccccc4)c(=O)[nH]c3nc2cc1N	x	189.4*	+	-158.4	+	-52.6	189.8*	+
Cc1cc(OCC(=O)Nc2cc(C(C)(C)C)on2)ccc1[N+](=O)[O-]	x	4.2	3.8	x	3.5	x	x	x
CCCC1OC23CCCCC2C(C#N)(C(=N)O3)C1(C#N)C#N (stereo not drawn)	-1.0	54.6*	55.9*	6.2	54.9*	-12.9	16.5	16.2
C=CCc1cc(Cl)ccc1OCCNCCCOC	0.0	5.8	9.9	25.7	8.1	17.7	x	x
O=C(O)c1ccc(CSc2nnnn2-c2ccc(F)cc2)cc1	x	-3.0	-8.1	x	2.0	x	x	x
Nc1ccc2nc3c(=O)n(C4CCCCC4)c(=O)[nH]c3nc2c1	x	+	+	-123.7	+	-91.3	190.8*	+
O=[N+]([O-])c1ccc(/C=C/C2=NN(c3ccccc3)C(c3ccco3)C2)cc1 (stereo not drawn)	x	-20.5	66.9*	3.8	67.1*	-12.8	93.0*	109.3*
CC1(OC(=O)c2cccs2)C(=O)C=C2C=C3CCCN3C=C2C1=O (stereo not drawn)	x	10.9	62.8*	71.5*	23.8	-64.3	43.8*	63.2*
Cc1nc2c(c(=O)n1CCC1=CCCCC1)c1nc3ccccc3nc1n2/N=C/c1ccco1	6.0	9.7	48.9*	94.2*	39.2*	73.8*	31.8*	57.6*
O=C(CSc1nc2ccccc2c(=O)n1-c1ccccc1)N/N=C/C=C/c1ccccc1[N+](=O)[O-]	-1.0	3.1	-0.3	1.9	2.9	14.9	x	x
Cn1nc([N+](=O)[O-])c(C(C#N)c2ccccn2)c(Cl)c1=O (stereo not drawn)	-1.0	25.4	60.0*	5.4	47.7*	-26.4	22.6	14.8
C=CCSc1nc(-c2ccc(OC)cc2)c(C#N)c(=O)n1CC=C	-2.0	x	x	9.2	x	-25.2	x	x
COC(=O)C1=C(C)NC2=C(C1c1ccc(O)cc1)S(=O)(=O)c1ccccc12 (stereo not drawn)	0.0	0.7	8.3	-3.1	6.2	-11.3	x	x
COc1ccc(NC(=O)CCCc2nc3ccccc3c(=O)[nH]2)cc1Cl	x	-3.9	x	x	x	x	x	x
COc1ccccc1/C=c1\sc2nc(-c3ccco3)nn2c1=O	-2.0	0.3	60.4*	73.6*	20.6	-27.0	24.4	51.9*
CC(C)CN1C(=O)c2ccc(NC(=O)c3cccs3)cc2C1=O	-4.0	8.1	7.3	19.8	0.6	-12.0	x	x
Cc1cc(=O)n2[nH]c(-c3ccc(F)cc3)cc2n1	-4.0	0.4	-5.9	6.1	-6.3	-19.3	x	x
CCN(CC)C(=O)Cn1c(=O)n(C)c2ccccc21	x	-3.9	1.1	-18.3	4.6	-86.2	x	x
CN(CC(=O)Nc1sccc1C#N)C1CCCCC1	-4.0	62.1*	111.7*	61.5*	61.0*	-6.5	21.5	23.4
COc1ccc(/C=C/C(=O)c2ccc(OC)cc2OC)c(OC)c1	-3.0	-2.1	-0.8	1.8	-1.1	0.3	x	x
SMILES	Mcl-1 Bim block	GLD-1 RNA inh	MCL1 BIM primary	Mcl1 Noxa PPI	Bcl-xL primary	Mcl1 Bid PPI	Bcl-xL conf	MCL1 BIM confirm
Oc1ccc(/C=N/Nc2ncnc3c2ncn3Cc2ccccc2)cc1O	-4.0	2.8	57.2*	23.8	7.4	-60.9	11.0	33.3
O=C(NC1CCCCC1)C(c1cccnc1)N(C(=O)c1csnn1)c1ccc(F)cc1 (stereo not drawn)	x	-1.6	4.8	x	3.6	x	x	x
O=c1[nH]c2c(s1)C=Nc1ccccc1N2	0.0	143.8*	+	24.7	178.2*	-10.2	118.4*	151.5*
CCCCC(=O)Nc1ccc2oc(-c3cccnc3)nc2c1	4.0	-0.4	7.9	x	6.9	x	x	x
CN(C)c1ccc(/C=C/c2ccc3ccccc3[n+]2C)cc1	-7.0	-0.3	-12.2	47.1	0.2	-57.2	x	x
CC(C)(C)c1cc[n+](-c2[nH]c(=O)sc2/C=N/NC(=O)c2ccccc2[O-])cc1	x	70.2*	126.1*	x	97.3*	x	84.3*	128.7*
Cc1ccc2ccc(C(Nc3ccccn3)c3ccccc3)c(O)c2n1 (stereo not drawn)	-2.0	-2.3	7.9	7.1	8.7	-35.4	x	x
N#CCCCc1cc2cc(F)ccc2cn1	x	2.0	x	x	x	x	x	x
CCC1OC23CCCCC2C(C#N)(C(=N)O3)C1(C#N)C#N (stereo not drawn)	2.0	57.0*	78.1*	29.1	77.2*	-32.7	4.4	6.8
CN1CC=C2C(C#N)=C(N)C(C#N)(C#N)[C@H](c3ccoc3)[C@H]2C1	2.0	99.2*	175.3*	0.6	146.3*	-68.9	110.9*	+
